{"source": "PubChem BioAssay (NCATS)", "note": "A number with no mark means an inactive call. Inconclusive results are not listed. Calls of active or inactive are those of the source. Calls come from the whole dose curve; as a rule, active = well fitted curve in the direction sought with a large enough effect; inconclusive = small, poorly fitted or top-dose-only effect, or another doubt; inactive = no such curve, though single readings can be large; an effect the other way counts as inactive or inconclusive.", "data": [{"system": "not listed separately", "assay": "qHTS for small molecule inhibitors of Yes1 kinase: Counter Assay (AID 686950);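 note: no kinase present so only ADP-Glo detection of a fixed ADP amount is tested; luminescence from ADP-Glo reporting ADP in a fixed ATP and ADP mixture; 0% = DMSO wells with ATP plus ADP and -100% = ATP-only wells without ADP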", "details": "series mostly up to 76.9 µM; activity change, negative = inhibition: at the top concentration", "method_in_brief": "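ADP-Glo luminescence read after a 60 min room-temperature incubation of compound with an ATP/ADP mix (0.08 mM/0.02 mM) and no kinase, following a 20 min compound preincubation. Signal scaled between ATP+ADP (max) and 0.1 mM ATP-only (min) wells; Tris pH 7.5, Mg2+, DTT.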", "values": [{"smiles": "Cc1ccc(-c2cc(C(F)(F)F)nn2-c2ccc(S(N)(=O)=O)cc2)cc1", "activity change, negative = inhibition": "2.46% [at 154 µM]"}, {"smiles": "O=c1c(-c2ccc(O)cc2)coc2cc(O)cc(O)c12", "activity change, negative = inhibition": "-4.54%"}, {"smiles": "COc1ccc(CCN(C)CCCC(C#N)(c2ccc(OC)c(OC)c2)C(C)C)cc1OC", "note": "(stereo not given)", "outcome": "inactive"}, {"smiles": "Cc1cn([C@H]2C[C@H](N=[N+]=[N-])[C@@H](CO)O2)c(=O)[nH]c1=O", "activity change, negative = inhibition": "0.443%"}]}, {"biological_target": "Arylsulfatase A (Homo sapiens) (UniProt P15289)", "sequence (P15289 whole entry, looked up)": "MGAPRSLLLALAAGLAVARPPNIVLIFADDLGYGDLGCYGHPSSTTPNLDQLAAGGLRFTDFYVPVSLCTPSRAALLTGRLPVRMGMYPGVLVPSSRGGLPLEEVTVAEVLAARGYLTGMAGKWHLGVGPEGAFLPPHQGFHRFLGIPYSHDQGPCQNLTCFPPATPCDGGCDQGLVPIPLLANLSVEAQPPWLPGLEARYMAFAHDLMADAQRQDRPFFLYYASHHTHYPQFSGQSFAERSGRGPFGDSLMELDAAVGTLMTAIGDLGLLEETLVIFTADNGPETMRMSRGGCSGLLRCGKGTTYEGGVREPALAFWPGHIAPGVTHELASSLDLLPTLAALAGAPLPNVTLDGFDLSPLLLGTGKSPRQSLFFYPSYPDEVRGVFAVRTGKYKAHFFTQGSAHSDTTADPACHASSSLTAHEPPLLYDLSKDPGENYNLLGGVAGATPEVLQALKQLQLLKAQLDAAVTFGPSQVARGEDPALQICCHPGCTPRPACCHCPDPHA", "assay": "qHTS screen for enhancers of Arylsulfatase A (ASA1): LOPAC Validation Assay (AID 720538); for activity change, positive = activation: 0% is about no effect", "details": "ASA enzyme activity, LOPAC qHTS enhancer assay; series mostly up to 57.5 µM; activity change, positive = activation: at the top concentration; outcome: at the top concentration", "method_in_brief": "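SV40-transformed fibroblasts from an MLD patient (ASA-I179S) were treated with compound for 48 h at 37 C. They were then lysed with 0.5 mM pNCS substrate (final) for 14 h at room temperature and stopped with NaOH; signal read by fluorescence (Ex 525/Em 598 nm), with increase denoting enhanced activity.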", "units": {"activity change, positive = activation": "%"}, "values": [{"smiles": "CC(C)(Oc1ccc(C2CC2(Cl)Cl)cc1)C(=O)O", "note": "(stereo not given)", "outcome": "inactive; inhibitor; fitted 2.3934 uM"}, {"smiles": "CC(C)Cc1ccc(C(C)C(=O)O)cc1", "note": "(stereo not given)", "activity change, positive = activation": -23.7}, {"smiles": "O=c1c(-c2ccc(O)cc2)coc2cc(O)cc(O)c12", "activity change, positive = activation": 3.93}, {"smiles": "COc1ccc2c(c1)c(CC(=O)O)c(C)n2C(=O)c1ccc(Cl)cc1", "activity change, positive = activation": -1.18}, {"smiles": "CC(C)C(=O)Nc1ccc([N+](=O)[O-])c(C(F)(F)F)c1", "activity change, positive = activation": -11.5}, {"smiles": "Cc1cn([C@H]2C=C[C@@H](CO)O2)c(=O)[nH]c1=O", "activity change, positive = activation": -2.25}, {"smiles": "N[C@@H](Cc1c[nH]c2ccc(O)cc12)C(=O)O", "outcome": "inactive"}, {"smiles": "Clc1ccc(C(c2ccccc2Cl)C(Cl)Cl)cc1", "note": "(stereo not given)", "outcome": "inactive"}, {"smiles": "COc1ccc(CCN(C)CCCC(C#N)(c2ccc(OC)c(OC)c2)C(C)C)cc1OC", "note": "(stereo not given)", "outcome": "inactive"}, {"smiles": "COc1ccc2[nH]cc(CCNC(C)=O)c2c1", "activity change, positive = activation": -23.9}, {"smiles": "COc1cc2c(c(OC)c1OC)-c1ccc(OC)c(=O)cc1[C@@H](NC(C)=O)CC2", "activity change, positive = activation": 16.6}, {"smiles": "Nc1ccn([C@H]2CC[C@@H](CO)O2)c(=O)n1", "outcome": "inactive"}, {"smiles": "Cn1cnc2c1c(=O)[nH]c(=O)n2C", "activity change, positive = activation": -6.15}, {"smiles": "Cc1cn([C@H]2C[C@H](N=[N+]=[N-])[C@@H](CO)O2)c(=O)[nH]c1=O", "outcome": "inactive"}, {"smiles": "NCCS(=O)(=O)O", "activity change, positive = activation": -1.55}, {"smiles": "CCC1(c2ccccc2)C(=O)NCNC1=O", "activity change, positive = activation": 13.6}, {"smiles": "NS(=O)(=O)c1cc2c(cc1Cl)NCNS2(=O)=O", "activity change, positive = activation": -2.57}, {"smiles": "O=C(Nc1ccc([N+](=O)[O-])cc1Cl)c1cc(Cl)ccc1O", "activity change, positive = activation": -49.6}, {"smiles": "Cn1c(=O)c2c(ncn2C)n(C)c1=O", "outcome": "inactive"}, {"smiles": "CCOC(=O)C(C)(C)Oc1ccc(Cl)cc1", "activity change, positive = activation": 9.44}, {"smiles": "CC#C[C@]1(O)CC[C@H]2[C@@H]3CCC4=CC(=O)CCC4=C3[C@@H](c3ccc(N(C)C)cc3)C[C@@]21C", "outcome": "inactive"}]}]}
